Data reported in PubChem BioAssay (NCI).
Values joined by “and” are separate entries in the source; they are usually repeats but may differ in a detail not shown here. Identical values can stand only once. Compounds without any hit were thinned out: in the full panel of roughly 83,000, 20% have a hit.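 Plates (96-well) were seeded with cells, treated with compound at one concentration, and incubated for 48 hours before percent growth was determined.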 Values without a mark were called inactive. Active and inactive are the calls of the source. The calls were made as follows: active = growth percent below 10; inactive = the rest.

system: MDA-MB-468 breast; experiment: NCI-60 one-dose screen, 48 h (100 = growth as untreated, 0 = no growth, -100 = all killed); settings: 10 µM unless noted

**Q.** With C#Cc1ccc(NC(=O)c2ccc(/C=C/C(=O)c3nccn3C)cc2)c(F)c1 as the compound, how does the growth read?
**A.** Its growth is 32.3%.

**Q.** For COc1cc2oc(-c3cccc(NC(=O)c4cc(N)ccc4Cl)c3)cc(=O)c2c(OC)c1OC, which growth is on record?
**A.** Its growth is 95.3%.

**Q.** For N#CCCN1C/C(=C/c2ccccc2)C(=O)/C(=C/c2ccccc2)C1, which growth is on record?
**A.** Its growth is 11.7%.

**Q.** How did the growth turn out when CCOP(=O)(OCC)OC[C@]12CCC(C)(C)CC1C1=CC[C@@H]3[C@@]4(C)CCCNC(C)(C)[C@@H]4CC[C@@]3(C)[C@]1(C)CC2 (stereo not given in full) was run?
**A.** The growth was 53.5%.

**Q.** With Cn1ccnc1C(=O)/C=C/c1ccc(C(=O)Nc2ccc(Cl)cc2)cc1 as the compound, how does the growth read?
**A.** The growth was 12.1%.

**Q.** Which growth does the source give for CC(=O)OC(c1ccccc1)C1CCOC1=O (stereo not given) here?
**A.** Its growth is 80.8%.

**Q.** With O=C(Nc1ccccc1Cl)Oc1ccc(-c2ccccc2)cc1 as the compound, how does the growth read?
**A.** Its growth is 115%.

**Q.** For CC(C)N(CCOc1ccc(-c2nc3sccn3c2-c2ccnc(S(C)(=O)=O)n2)cc1)C(C)C, which growth is on record?
**A.** Its growth is 9.31% (active).

**Q.** For COc1ccc(-c2oc3cc(O)cc(O)c3c(=O)c2OC)cc1O, which growth is on record?
**A.** The growth was -3.48% (active).

**Q.** With Cc1ccc(NC(=O)c2[nH]c(SCCN(C)C)nc2-c2ccc(F)cc2)cc1C#Cc1cnc2cccnn12 as the compound, how does the growth read?
**A.** The growth was 83.1%.

**Q.** COc1cc(C2CC(c3ccc(Nc4nc(NCCO)nc(N5CCOCC5)n4)cc3)=NN2c2cc(Cl)cc(Cl)c2)cc(OC)c1OC (stereo not given) was tested. Which growth did it give?
**A.** Its growth is 64%.

**Q.** With CCCCOc1ccc(NC(=O)Nc2nnc(C)s2)cc1 as the compound, how does the growth read?
**A.** The growth was 103%.

**Q.** Which growth does the source give for O=C(/C=C/c1ccccc1)c1c[nH]c2ccccc2c1=O here?
**A.** The growth was -52.7% (active).

**Q.** Which growth does the source give for COc1cccc(C2C(C#N)=C(N)Oc3c2ccc2ccccc32)c1 (stereo not given) here?
**A.** Its growth is 11.6%.

**Q.** For N#C/C(=C\c1ccc(Br)cc1)n1nnc2ccccc21, which growth is on record?
**A.** The growth was 6.92% (active).

**Q.** How did the growth turn out when O=S(=O)(O)c1ccc(O)c2ccccc12 was run?
**A.** Its growth is 104%.

**Q.** O=C(N/N=C/c1ccc(Cl)cc1Cl)c1ccc2nc(-c3ccc(Cl)cc3)[nH]c2c1 was tested. Which growth did it give?
**A.** The growth was -44.1% (active).

**Q.** Which growth does the source give for C=C(C)[C@@H]1CC[C@]2(C(N)=O)CC[C@]3(C)[C@H](CC[C@@H]4[C@@]5(C)CC[C@H](O)C(C)(C)[C@@H]5CC[C@]43C)[C@@H]12 here?
**A.** Its growth is -56% [100 µM] (active).

**Q.** With C#Cc1nc(C(=O)NCCC(=O)Nc2ccc(NC(=O)c3ccc(/C=C/C(=O)c4nccn4C)cc3)cc2)cs1 as the compound, how does the growth read?
**A.** Its growth is 20.6%.

**Q.** Nc1nc(N)c(N)c(Nc2ccc(CCO)cc2)n1 was tested. Which growth did it give?
**A.** Its growth is 92.8%.

**Q.** O=C(CCl)N(C1CCCCC1)C1CCCCC1 was tested. Which growth did it give?
**A.** Its growth is 91.5%.

**Q.** How did the growth turn out when O=[N+]([O-])c1cc(Cl)cc(Cl)c1O was run?
**A.** The growth was 104%.

**Q.** For CSc1nc2c(c(=O)[nH]1)N=C1c3ccccc3C(=O)C1C(c1ccc(F)cc1)N2 (stereo not given), which growth is on record?
**A.** The growth was 21.7%.

**Q.** O=C1C=Cc2ccccc2/C1=C/c1nc(-c2ccccc2)oc1O was tested. Which growth did it give?
**A.** The growth was 88.6%.

**Q.** How did the growth turn out when O=C(CN1CCOCC1)N1CCOCC1 was run?
**A.** The growth was 108% and 116%.

**Q.** For COc1ccc(C(=O)c2cc(C)c(OC)c(C)c2)c(OC)c1O, which growth is on record?
**A.** The growth was 20.4%.

**Q.** Which growth does the source give for O=c1[nH]c(O)c(/C=C2/C=Nc3ccccc32)[nH]1 here?
**A.** The growth was 66.1%.

**Q.** Which growth does the source give for CCOCCC(=O)O here?
**A.** The growth was 99.2%.

**Q.** For CN1CCN(c2ccc(Nc3ncc4[nH]c(=O)n(Cc5ccccc5N)c4n3)cc2)CC1, which growth is on record?
**A.** Its growth is 111%.

**Q.** For O=C1Nc2cc(-c3cccc(O)c3)ccc2/C1=C/c1ccc[nH]1, which growth is on record?
**A.** Its growth is 7.4% (active).

**Q.** Which growth does the source give for CCCCCCCCCCCCCCCCCCSC1=CC(=O)C(OC)=C(OC)C1=O here?
**A.** Its growth is 105%.

**Q.** For Nc1nccc(=S)[nH]1, which growth is on record?
**A.** Its growth is 109%.

**Q.** Nc1nc(N=Nc2ccc(O)cc2)cc(=O)[nH]1 was tested. Which growth did it give?
**A.** Its growth is 91.5%.

**Q.** With COc1ccc2[nH]c(=O)c(/C=C/C(=O)/C=C/c3ccc(O)c(OC)c3)cc2c1 as the compound, how does the growth read?
**A.** The growth was -32.1% (active).

**Q.** Which growth does the source give for CCOC(=O)C(CCC1=NC(C)(C)CC(C)O1)C(=O)OCC (stereo not given) here?
**A.** The growth was 70.5%.

**Q.** For CN(C)c1ncnc2c1nnn2C1OC(CO)C(O)C1O (stereo not given), which growth is on record?
**A.** The growth was -26.5% (active).

**Q.** With Cc1oc2c(C(=O)N/N=C\c3ccc(O)cc3O)c[nH]c2c1C as the compound, how does the growth read?
**A.** Its growth is -11.8% (active).

**Q.** Which growth does the source give for CCCCCCCCCCCCCC[n+]1ccc(C(N)=O)cc1 here?
**A.** The growth was -40.6% (active).

**Q.** Which growth does the source give for N#Cc1c2cccnc2c2nnc3cc(Cl)c(Cl)cc3n12 here?
**A.** The growth was -56% (active).

**Q.** How did the growth turn out when Clc1cccc(-c2cc(-c3ccc4c(c3)OCCO4)[nH]n2)c1 was run?
**A.** Its growth is 6.54% [25 µM] (active).
